Assay results reported in PubChem BioAssay (EPA / NIEHS).
Results filed as inconclusive are left out. Active and inactive are the calls of the source. How the source made its calls, unless noted: active means hit-call score of the fitted dose curve at least 0.9, where 1 is the maximum; inactive means score below 0.9.

Experiments:
[1] = CCTE_Shafer_MEA_dev_firing_rate_mean: CCTE's Neural Network Formation Assay for Mean Firing Rate, Shafer Lab (AID 2284031);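 on AC50: curve fitted for loss of firing so AC50 reflects decreased mean firing rate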
How it was run: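 Steps: seed rat cortical cells (1.5 x 10^5/well) with laminin on PEI-coated MEA; dose day 0; record DIV 5/7/9/12, full media and compound exchange after DIV 5 and 9 recordings; compute well-mean firing rate AUC.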

[2] = CCTE_Shafer_MEA_dev_per_burst_spike_percent: CCTE's Neural Network Formation Assay for Percent of Spikes in a Burst, Shafer Lab (AID 2284032);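 on AC50: fitted as a decrease in burst spike percentage below DMSO baseline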
How it was run: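 Value is trapezoidal AUC over recordings on days 5, 7, 9 and 12 of the well-mean fraction of spikes falling in single-electrode bursts; rat cortical cultures exposed continuously from plating, treatment renewed DIV 5 and 9, fitted downward against DMSO.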

[3] = CCTE_Shafer_MEA_dev_active_electrodes_number: CCTE's Neural Network Formation Assay for Number of Active Electrodes, Shafer Lab (AID 2284040; active means hit-call score of the fitted dose curve at least 0.9, where 1 is the maximum;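 on AC50: potency for loss of active electrodes versus DMSO so lower counts are hits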)
How it was run: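 Counts electrodes per well firing at least 5 spikes/min, recorded on days 5, 7, 9 and 12 in rat cortical cultures dosed continuously from plating (treatment refreshed DIV 5, 9). Value is the area under the curve over recordings, fitted downward relative to DMSO.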

[4] = CCTE_Shafer_MEA_dev_burst_rate: CCTE's Neural Network Formation Assay for Burst Rate, Shafer Lab (AID 2284042)
How it was run: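 Exposure ran continuously over 12 days of network development in rat cortical cultures, with compound refreshed during full media changes on DIV 5 and 9. Single-electrode bursts per recording time, well-mean over active electrodes, trapezoidal AUC across days 5–12, fitted downward relative to DMSO.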

[5] = molecular target: Estrogen receptor (Homo sapiens) (UniProt P03372); test: CCTE_Deisenroth_AIME_384WELL_LUC_Active: CCTE's 384-well Estrogen Receptor Transactivation Assay with AIME metabolic competence (ERTA luciferase; metabolism positive), Deisenroth Lab (AID 2284030; active means hit-call score of the fitted dose curve at least 0.9, where 1 is the maximum)
Chain of Estrogen receptor (Homo sapiens) (P03372 whole entry, looked up): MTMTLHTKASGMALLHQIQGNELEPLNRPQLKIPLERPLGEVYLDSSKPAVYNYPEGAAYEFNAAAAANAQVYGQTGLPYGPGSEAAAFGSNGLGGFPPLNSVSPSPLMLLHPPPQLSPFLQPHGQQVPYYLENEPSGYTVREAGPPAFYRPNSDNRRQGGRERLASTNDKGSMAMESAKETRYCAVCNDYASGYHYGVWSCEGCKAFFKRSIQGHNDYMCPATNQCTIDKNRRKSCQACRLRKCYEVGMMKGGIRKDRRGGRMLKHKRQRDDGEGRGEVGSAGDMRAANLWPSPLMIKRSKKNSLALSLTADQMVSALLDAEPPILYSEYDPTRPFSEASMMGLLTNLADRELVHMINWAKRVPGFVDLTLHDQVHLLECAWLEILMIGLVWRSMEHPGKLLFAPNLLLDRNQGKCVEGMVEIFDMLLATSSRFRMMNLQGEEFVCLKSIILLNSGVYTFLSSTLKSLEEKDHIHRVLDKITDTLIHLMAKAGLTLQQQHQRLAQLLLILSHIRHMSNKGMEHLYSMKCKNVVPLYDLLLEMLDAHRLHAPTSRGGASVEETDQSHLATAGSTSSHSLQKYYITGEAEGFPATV
How it was run: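 Estrogenic luciferase signal in VM7Luc4E2 cells is measured at 24 hour, after chemicals have been preconditioned 2 hours with PB/BNF-induced rat hepatic S9 in alginate. Gain of signal is fitted relative to 17beta-estradiol, across 0.002 - 200 uM.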

[6] = CCTE_Deisenroth_AIME_384WELL_CTox_Active: Cytotoxicity Assessment (CTOX) in CCTE's 384-well Estrogen Receptor Transactivation Assay with AIME metabolic competence (metabolism positive), Deisenroth Lab (AID 2284037; active means hit-call score of the fitted dose curve at least 0.9, where 1 is the maximum;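 further: chemicals first conditioned 2 h by alginate-bound induced rat liver S9 before cells; activity means signal loss indicating cell death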)
How it was run: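 Chemicals pre-incubated 2 hours with alginate-immobilised phenobarbital/beta-naphthoflavone-induced male Sprague Dawley rat liver S9, then conditioned medium applied 24 hour to VM7Luc4E2 cells. Viability by fluorogenic protease substrate; 10-point series 0.002 - 200 uM.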

[7] = molecular target: Estrogen receptor (Homo sapiens) (UniProt P03372); test: CCTE_Deisenroth_AIME_384WELL_LUC_Inactive: CCTE's 384-well Estrogen Receptor Transactivation Assay without AIME metabolic competence (ERTA luciferase; metabolism negative), Deisenroth Lab (AID 2284038; active means hit-call score of the fitted dose curve at least 0.9, where 1 is the maximum;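 further: VM7Luc4E2 breast cells given medium preincubated 2 h with S9-free microspheres; hits raise estrogen receptor luciferase signal so potencies reflect agonists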)
How it was run: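 VM7Luc4E2 ER transactivation, luciferase bioluminescence after 24 h, using medium pre-incubated 2 h with S9-free alginate microspheres. Concentrations 0.002–200 uM; gain of signal fitted relative to 17beta-estradiol.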

[8] = CCTE_Deisenroth_AIME_384WELL_CTox_Inactive: Cytotoxicity Assessment (CTOX) in CCTE's 384-well Estrogen Receptor Transactivation Assay without AIME metabolic competence (metabolism negative), Deisenroth Lab (AID 2284039; active means hit-call score of the fitted dose curve at least 0.9, where 1 is the maximum;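 further: cell viability via live-cell protease substrate cleaved to fluorescent probe; cells exposed 24 h to medium preincubated 2 h with alginate-water beads without S9; loss of fluorescence signal means loss of viability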)
How it was run: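 Fluorescent protease-substrate viability readout after 24 h exposure of VM7Luc4E2 cells to conditioned medium. Chemicals (0.002–200 uM) first sat 2 h over alginate-water beads, no S9. Data fitted bidirectionally, loss of signal meaning viability loss.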

[9] = molecular target: Estrogen receptor (Homo sapiens) (UniProt P03372); test: CCTE_Deisenroth_AIME_384WELL_LUC_Shift: CCTE's 384-well Estrogen Receptor Transactivation Assay with AIME metabolic competence data shift (ERTA luciferase; difference in metabolism positive and negative), Deisenroth Lab (AID 2284041);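 further: shift is response with S9 minus without S9 so positive means metabolism raised ER signal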
How it was run: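 Chemicals (0.002–200 uM, 10 points) pre-incubated 2 h with alginate-encapsulated induced male Sprague Dawley rat liver S9 or S9-free, then medium applied 24 h to VM7Luc4E2 cells; luciferase. Endpoint is per-concentration difference, S9-positive minus negative.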

[10] = CCTE_Deisenroth_AIME_96WELL_CTox_Inactive: Cytotoxicity Assessment (CTOX) in CCTE's 96-well Estrogen Receptor Transactivation Assay without AIME metabolic competence (metabolism negative), Deisenroth Lab (AID 2284029; active means hit-call score of the fitted dose curve at least 0.9, where 1 is the maximum)
How it was run: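 Metabolism-negative mode: alginate-water lids without rat S9, 2 h pre-incubation of 10-point series (0.002 - 200 uM). Conditioned medium on VM7Luc4E2 cells 24 h; loss of fluorescent live-cell protease signal marks cytotoxicity.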

Measured: AC50

CCN(CCO)S(=O)(=O)C(F)(F)C(F)(F)C(F)(F)C(F)(F)C(F)(F)C(F)(F)C(F)(F)C(F)(F)F
inactive: [1] | [2] | [3] | [4]

NC(=O)C(F)(F)C(F)(F)C(F)(F)F
inactive: [1] | [2] | [4]

N#Cc1ccccc1O
inactive: [5] | [6] | [7] | [8] | [9]

CC(C)OC=O
inactive: [6] | [7] | [8] | [9]

CC(=O)CCC(C)C
inactive: [5] | [6] | [7] | [8] | [9]

NC(=O)C(F)(F)C(F)(F)C(F)(F)C(F)(F)C(N)=O
inactive: [1] | [2] | [3] | [4]

CCCCCCCC/C=C\CCCCCCCC(=O)OCC(O)CO (centres undefined)
inactive: [5] | [7] | [8] | [9]

OCC(F)(F)C(F)(F)C(F)(F)CO
inactive: [1] | [2] | [3] | [4]

OC(O)C(F)(F)C(F)(F)F
inactive: [1] | [2] | [4]

NC(O)(C(F)(F)F)C(F)(F)F
inactive: [1] | [2] | [3] | [4]

CO[Si](C)(CCC(F)(F)C(F)(F)C(F)(F)C(F)(F)C(F)(F)C(F)(F)F)OC
inactive: [1] | [2] | [4]

O=S(=O)(O)CCC(F)(F)C(F)(F)C(F)(F)C(F)(F)C(F)(F)C(F)(F)C(F)(F)C(F)(F)F
inactive: [1] | [2] | [4]

OCC(F)(F)C(F)(F)C(F)(F)C(F)(F)C(F)(F)C(F)(F)C(F)(F)C(F)(F)CO
active: [3] 15 µM
inactive: [1] | [2] | [4]

C=CC(=O)OCCC(F)(F)C(F)(F)C(F)(F)C(F)(F)F
inactive: [1] | [2] | [3] | [4]

NC(=O)C(F)(F)C(F)(F)C(F)(F)C(F)F
inactive: [1] | [2] | [4]

CNS(=O)(=O)C(F)(F)C(F)(F)C(F)(F)C(F)(F)C(F)(F)C(F)(F)C(F)(F)C(F)(F)F
inactive: [1] | [2] | [3] | [4]

CCCCCCCC/C=C\CCCCCCCC(=O)N(C)CC(=O)O
inactive: [8] | [9]
active: [6] 124 µM

CCOC(OCC)OCC
inactive: [5] | [6] | [7] | [9]

C=CC(=O)OCC(F)(F)C(F)(F)C(F)(F)COC(=O)C=C
inactive: [4]
active: [1] 4.71 µM | [2] 4.39 µM | [3] 4.25 µM

OCC1CCCO1 (centres undefined)
inactive: [5] | [7] | [9]

CCCCOC(=O)C(C)O (centres undefined)
inactive: [5] | [6] | [7] | [8] | [9]

CC(C)(C)c1cc(Cc2cc(C(C)(C)C)c(O)c(C(C)(C)C)c2)cc(C(C)(C)C)c1O
inactive: [5] | [6] | [7] | [9]

CCCCC(CC)COC(=O)c1ccc(N(C)C)cc1 (centres undefined)
inactive: [10]

OCC(O)CC(F)(F)C(F)(F)C(F)(F)C(F)(F)F (centres undefined)
inactive: [1] | [2] | [3] | [4]

OCC(F)(F)C(F)(F)C(F)(F)C(F)(F)C(F)(F)C(F)(F)CO
active: [3] 0.65 µM
inactive: [1] | [2] | [4]

CCN=C1C=CC(=C(c2ccc(N(CC)CC)cc2)c2ccc(N(CC)CC)cc2)c2ccccc21
inactive: [9]
active: [6] 59.1 µM | [8] 57.3 µM

O=C(O)C(F)(F)C(F)(F)C(F)(F)OC(F)(F)F
inactive: [1] | [2] | [4]

OCCCCC(F)(F)C(F)(F)C(F)(F)C(F)(F)F
inactive: [1] | [2] | [3] | [4]

Cc1ccc(O)c(-n2nc3ccccc3n2)c1
active: [5] 51.3 µM | [7] 38.2 µM
inactive: [10] | [9]

FC(F)(F)C(F)(F)C(F)(F)C(F)(F)C(F)(F)C(F)(F)C(F)(F)CCI
inactive: [1] | [2] | [3] | [4]

O=C(c1ccccc1)c1ccc(O)cc1O
inactive: [6] | [9]
active: [5] 42.3 µM | [7] 40.3 µM

O=C1C=CC(=O)N1c1ccccc1
inactive: [5] | [6] | [7] | [8] | [9]

O=S(=O)(O)CCC(F)(F)C(F)(F)C(F)(F)C(F)(F)F
inactive: [1] | [2] | [3] | [4]
